The text below walks through data of PubChem BioAssay AID504415 (Broad Institute, 2011).

Structures are written as SMILES. Entries with a potency or affinity are not part of this list. Records with an inconclusive call do not appear. Active and inactive are the calls of the source.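 Rule for the calls: active = compound lowering the signal whose fitted half-maximal concentration is at most ten times its top tested dose; inconclusive = flat curve with 30 to 70% loss, or poor fit; inactive = the rest.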

The assay is described as follows: viability loss in Mcl1-dependent HMC-1-8 cells, dose response, selectivity assay for A1 inhibitor project, cell-based, luminescence, dry powder (AID 504415). The conditions noted are these: HMC-1-8 (Mcl1-dependent) viability, Glo luminescence, 24 h; series mostly up to 35 µM; activity change, negative = viability loss: at the top concentration.
As for `Cn1c(=O)c([N+](=O)[O-])c(Oc2ccccc2)c2ccccc21`, the “activity change, negative = viability loss” value was 12.5% (inactive). The figure for `Cc1ccc(Nc2c([N+](=O)[O-])c(=O)oc3ccccc23)cc1` is 10.5% (inactive); for `O=c1oc2ccccc2c(Cl)c1[N+](=O)[O-]` it is 23.9% (inactive). The figure for `Cc1ccc(Nc2c([N+](=O)[O-])c(=O)n(C)c3ccccc23)cc1` is 5.87% (inactive); for `CCOC(=O)N1CCN(c2c([N+](=O)[O-])c(=O)n(C)c3ccccc23)CC1` it is 8.34% (inactive).
